HT1080-NT tox = kills 2HG-producing HT-1080-NT fibrosarcoma cells; HT-1080-NT fibrosarcoma viability, CellTiter-Glo ATP luminescence, 48 h; Potency, µM (highest dose often 46.1 µM), actives largely listed as cytotoxic; 360,000 tested, 1.6% active;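 also: NT is the 2HG producing partner of a matched IDH1 knockdown line; nearly all actives have a fitted effect of over 55% in size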
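Compounds were tested in concentration-response format on HT-1080-NT cells for 48 hours at 37 degrees C. Cell viability came from CellTiter-Glo luminescence; curves were classified by r2, response magnitude and activity.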
TGFb SMAD3 inh = blocks TGF-b signaling; AID 588855; 410,000 tested, 1.2% active; HepG2 CAGA-GFP TGF-b/SMAD3 reporter, GFP fluorescence, 18 h; TGF-beta stimulated, 500 pg/mL final; Potency, µM (titrated, usually from 46.1 µM), most hits filed as inhibitors; also: nearly all actives have a fitted effect of over 65% in size
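Cell-based qHTS in HEPG2 carrying a CAGA-GFP Smad reporter; compounds added before 500 pg/mL final TGF-beta, 18 h incubation at 37 degrees C, GFP fluorescence quantified per cell by imaging cytometry.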
Giardia kill = kills Giardia lamblia | Giardia lamblia trophozoite viability | activity change, % at 7.66 µM, hits read low | 340,000 tested, 0.15% active | AID 540267; in the data active = activity change below about -80%; inconclusive = between about -30% and that limit;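 also: parasites exposed to compound for two days anaerobically before the ATP read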
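Giardia lamblia trophozoites (100 cells/well) were incubated with compounds for 48 h at 37 deg C under anaerobic conditions. Viability was read as ATP content by one-step luminescence after 15-30 min at room temperature.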
HepG2 tox = HepG2 cytotoxicity, counter-screen for TGF-b inhibitors; HepG2 CAGA-GFP viability, ATP luminescence, 18 h; Potency, µM (top dose mostly 46.1 µM), actives largely listed as cytotoxic; 410,000 tested, 0.76% active
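CellTiter-Glo luminescence gave cytotoxicity after 18 hours at 37 degrees C. The cells were HepG2 CAGA-GFP in 1% FBS DMEM, stimulated with 500 pg/mL TGF-beta after compound addition. %Activity was normalised to no-cell wells (complete cell-killing) and DMSO (no toxicity), and curves were fitted and classified.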
HT1080 IDH1KD tx = kills HT-1080 cells with IDH1 knockdown; HT-1080 IDH1 knockdown viability, ATP luminescence, 48 h; Potency, µM (top dose mostly 46.1 µM), hits mostly cytotoxic; 360,000 tested, 2% active
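HT-1080-IDH1KD cells (IDH1 knocked down), 750/well in RPMI with 5% FBS, treated with compound 48 h at 37 degrees C. Viability by CellTiter-Glo luminescence, normalised to DMSO and no-cell wells; concentration-response curves classed.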
IL1B secr inh = inflammasome signaling inhibition, IL-1 beta readout. activity change, % at 57.5 µM. AID 743279. THP-1 LPS/ATP IL-1B secretion, AlphaLISA, 16 h; active compounds read low. 360,000 tested, 4.7% active; in the data active = activity change below about -50%; inconclusive = mostly about -30% to -49%
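THP-1 cells pretreated 1 hr with compounds (up to 57.5 uM final), then stimulated with LPS (250 ng/mL final) plus ATP (1.25 mM final); secreted IL-1B measured by AlphaLISA after 16 hr, decreased signal indicating inhibition.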
Numbers stand for hits; n = inactive; u = inconclusive; x = no result given. Hits are enriched below; roughly 6.5% of the tested compounds scored in any of these assays. Unless noted, calls follow the shape of the dose curve; as a rule, active = well fitted curve in the direction sought with a large enough effect; inconclusive = small, poorly fitted or top-dose-only effect, or another doubt; inactive = no such curve, though single readings can be large; an effect the other way counts as inactive or inconclusive.

SMILES	HT1080-NT tox	TGFb SMAD3 inh	Giardia kill	HepG2 tox	HT1080 IDH1KD tx	IL1B secr inh
FC(F)Sc1ccc(NC(=S)NCc2ccccc2)cc1	u	u	n	n	21µM	-92
O=C(Nc1ccccc1C(=O)N/N=C/c1ccncc1)c1ccccc1	21µM	n	n	5µM	9.2µM	n
S=c1c2c(nc3nc[nH]n13)CCC2	n	10µM	u	n	n	n
Oc1ccc(Cl)cc1-c1cc(-c2ccccc2Cl)[nH]n1	n	n	n	n	n	n
CN(Cc1cn(Cc2ccc(Cl)cc2)nn1)C1CN(Cc2cn(Cc3ccc(Cl)cc3)nn2)S(=O)(=O)C1 (stereo unspecified)	n	x	x	x	n	u
NS(=O)(=O)c1ccc(N2N=C(c3ccccc3)CC2c2ccccc2Cl)cc1 (stereo unspecified)	n	u	n	n	u	n
C=CC[C@@H](CC(=O)NCCO)C(=O)N[C@@H](COC(=O)[C@@H](CC=C)Cc1ccc(F)cc1)Cc1c[nH]c2ccccc12	n	u	n	n	n	-55
COc1ccc(N(CC(=O)N2CCc3ccccc32)S(=O)(=O)c2c(C)n[nH]c2C)cc1	n	n	n	n	n	-53.6
Cc1ccc(C(C)C)c(OCC(O)CN2CCc3ccccc3C2)c1 (stereo unspecified)	u	u	n	n	u	-101
CN(Cc1ccccc1OCCO)CC1CCCN(CCc2ccc(Cl)cc2)C1 (stereo unspecified)	u	n	n	n	u	-61.4
CC(C)NC1=C(Cl)C(=O)c2ccccc2C1=O	u	10µM	n	8.9µM	7.1µM	n
Cc1ccc(C(=O)COC(=O)c2cccc(NC(=O)c3ccc([N+](=O)[O-])cc3[N+](=O)[O-])c2)cc1	u	u	-101	n	u	u
CC1=C(c2ccc(Cl)cc2)S(=O)(=O)N=C1N1CCC(C(=O)NCc2ccccc2F)CC1	x	n	x	n	x	x
COc1ccc(CCNC(=O)c2ccc(COc3ccccc3OC)o2)cc1	n	n	n	n	n	n
C=CCNC1=C(Cl)C(=O)c2ccccc2C1=O	n	u	n	13µM	n	n
Cc1cc(C)c2nc(SCC(=O)N3CC(=O)Nc4ccccc43)c(C#N)cc2c1	u	u	n	n	0.92µM	n
CCN(CC)S(=O)(=O)c1ccc(N/N=C(\C)c2ccncc2)nc1	n	n	n	n	n	n
COC(=O)C(Cc1ccccc1)NC(=O)c1cc(=O)[nH]c2ccccc12 (stereo unspecified)	n	n	n	n	n	-103
CCc1nc2ccccc2c(C(=O)OCC(=O)Nc2ccc(S(=O)(=O)N3CCOCC3)cc2)c1C	u	u	n	n	u	n
C#CCN(C[C@@H]1[C@@H](OC(=O)NCC2CCCCC2)[C@@H](OC(=O)NCC2CCCCC2)CN(C(=O)OC(C)C)N1C(=O)OC(C)C)S(=O)(=O)c1ccc(C)cc1	n	n	x	n	n	n
O=C(O)COc1ccc(/C=N/NC(=O)c2cn(-c3ccccc3)nc2-c2ccccc2)cc1	n	n	n	n	n	n
COc1ccc(/C=C/C(=O)c2ccc3c4c(cccc24)CC3)cc1	n	n	n	n	u	-78.3
COc1cccc(NC(=O)CS(=O)(=O)Cc2nc(-c3ccc(C)cc3)oc2C)c1	n	n	n	n	n	n
O=C(Nc1ccc([N+](=O)[O-])cc1Cl)c1cc(Cl)ccc1O	0.366µM	n	u	n	0.366µM	-63.9
Cc1cccc(NC(=O)c2nc[nH]c2C(=O)N[C@@H](Cc2ccccc2)C(=O)OC(C)(C)C)c1	u	u	n	n	u	-58
SMILES	HT1080-NT tox	TGFb SMAD3 inh	Giardia kill	HepG2 tox	HT1080 IDH1KD tx	IL1B secr inh
COc1ccc2nc3ccccc3nc2c1N	n	u	n	n	u	-62.9
CC1CCCC(NCC(O)COC(c2ccc(F)cc2)c2ccc(F)cc2)C1C (stereo unspecified)	16µM	u	n	22µM	21µM	-115
COc1ccc(S(=O)(=O)N2CCC(C(=O)N[C@H](C(=O)NCc3ccncc3)C(C)C)CC2)cc1	n	n	n	n	n	n
Cc1ccc(-c2cn3c(n2)sc2cc(C(=O)NC4CCCCCC4)ccc23)c(C)c1	x	n	x	n	x	x
CCN(CC)C(=O)C(Sc1nnnn1-c1ccc(O)cc1)c1ccccc1 (stereo unspecified)	n	n	n	n	n	-74
COc1ccc(-c2noc(CSc3nnc(Cc4ccccc4)n3-c3cccc(C)c3)n2)cc1	x	u	x	n	x	x
O=[N+]([O-])c1ccc2nc(C(O)C(O)c3nc4ccc([N+](=O)[O-])cc4[nH]3)[nH]c2c1 (stereo unspecified)	n	n	n	n	n	n
CC(C)c1onc(C(=O)N2CCN(c3ccccc3)CC2)c1[N+](=O)[O-]	n	n	u	n	n	n
Cc1ccc(-n2c(C)cc(/C=C3\SC(=O)NC3=O)c2C)cc1	n	n	n	n	n	n
COc1cccc(-n2nc(-c3ccnn3-c3cccc(Cl)c3)c(=O)n(C)c2=O)c1	n	u	u	n	n	u
CN(CC(=O)Nc1nc2ccc(F)cc2s1)S(=O)(=O)c1ccc(Cl)cc1	u	u	n	n	u	-58
Oc1c(Br)cc(/C=N/Nc2nncc3ccccc23)cc1Br	n	n	n	n	n	n
C=CCc1ccccc1OCC(O)CN1CCN(c2ccccc2F)CC1 (stereo unspecified)	u	n	n	n	u	n
CCCCOc1ccc(C(=O)NCCc2csc(-c3cccc(F)c3)n2)cc1	x	n	x	n	x	x
COc1cccc(C2c3[nH]c4ccccc4c3CCN2Cc2ncc[nH]2)c1 (stereo unspecified)	u	n	n	n	n	n
COc1cccc(OC)c1C(=O)Nc1cc(C)nn1-c1nc2ccccc2[nH]1	n	n	n	n	n	n
COCn1c(-c2ccccc2)nc2ccccc21	n	n	n	n	n	u
COc1ccc(/C(C)=N/Nc2nncc3ccccc23)cc1	n	u	n	n	n	n
COc1ccc2[nH]c3c(c2c1)CCN1C(=O)C(CC(=O)NC(C)(C)C)C[C@H](C(=O)N(C(C)C)C(C)C)[C@@]31C (stereo partly specified)	n	n	n	n	n	n
COc1ccc(NC(=O)/C(C#N)=C\c2cc(C)n(-c3ccc4c(c3)OCO4)c2C)cc1	1.84µM	n	n	n	2.06µM	n
COc1cc2c(cc1OC)CN(C(=O)CSC1=NCCS1)CC2	n	n	x	n	n	n
O=C(Nc1nccs1)c1ccc(S(=O)(=O)NCc2cccs2)cc1	u	u	n	10µM	n	-76
COc1cccc(CC2(CO)CCCN(C/C=C/c3ccccc3OC)C2)c1 (stereo unspecified)	n	n	n	n	n	n
CC(C)OC(=O)CSc1nnc(Cc2ccccc2)n1CC1CCCO1 (stereo unspecified)	n	n	n	n	n	n
COc1ccc(C2=NOC(COc3ccc4c(C)cc(=O)oc4c3)C2)c(OC)c1 (stereo unspecified)	u	u	n	n	5.8µM	n
Clc1cncc(Cl)c1N/N=C/c1ccncc1	n	n	n	n	u	-94.9
CC(C)(C)C(=O)Nc1ccc(NC(=O)c2ccco2)nc1	n	n	-94	n	n	n

Screening data as filed in PubChem.
